# Assay results taken from PubChem BioAssay AID463173 (ICCB-Longwood Screening Facility, Harvard Medical School, 2010).
# The campaign covered roughly 52,000 compounds. About 4,300 (8.3%) were called active. Cut-off read from the data, not from the text of the source: active = survival mostly below about 52% (no sharp cut-off); inactive = mostly above about 56%. The list comes from a sample in which actives are over-represented; it also holds similar structures and randomly drawn compounds.
# System: DeltatarO mutant
# Experiment: S. aureus survival, RN4220 and DeltatarO strains – OD600, teichoic acid synthesis inhibitors, primary screen (AID 463173)
# Conditions: S. aureus RN4220 wild type/DeltatarO growth, OD600, 18 h, active compounds read low, screened at 18.75 µg/mL (by protocol)
row,SMILES,survival
1,COc1ccc(Cn2c(CO)cnc2SCC(=O)NCc2ccco2)cc1,-5% (active)
2,O=C(CNCC1CCCO1)Nc1ccccc1-n1cccc1 (centres undefined),70% (inactive)
3,COc1ccc(CNC(=O)c2cnn(-c3ccccc3)c2-n2cccc2)cc1OC,113% (inactive)
4,O=C(Nc1ccc(-n2nncc2-c2ccccc2)cc1)c1cccc(F)c1,129% (inactive)
5,COc1ccc(-n2c(=O)c3c4c(sc3n(CC(=O)N3CCCCC3C)c2=O)CCC4)c(OC)c1 (centres undefined),87% (inactive)
6,O=C(NC12CCC(O)C(SC1)/C2=N/O)c1ccccc1 (centres undefined),98% (inactive)
7,Cc1ccc(S(=O)(=O)c2cn(Cc3ccccc3)c3cc(N4CCCC4)c(F)cc3c2=O)cc1,71% (inactive)
8,Cc1ccc(/C=C/c2onc(C)c2S(=O)(=O)N2CCC(C(=O)Nc3ccccc3C(F)(F)F)CC2)cc1,75% (inactive)
9,Cc1ccccc1CNC(=O)CCCn1c(=O)c2cccn2c2cccnc21,114% (inactive)
10,COc1ccccc1N1CCN(c2ncnc3c2cnn3C)CC1,83% (inactive)
11,CS(=O)(=O)N1CCc2cc(C(=O)NCc3ccccc3)ccc21,81% (inactive)
12,COc1ccccc1N1CCN(c2nc(-c3ccc(C)cc3)nc3ccccc23)CC1,83% (inactive)
13,COc1ccc(-n2nnnc2SCC(=O)NCCc2ccccc2)cc1,53% (inactive)
14,COc1ccc(CCNC(=O)CCn2c(=O)c3cccn3c3ccc(F)cc32)cc1OC,45% (active)
15,CC(C)Cn1c(N2CCN(C(=O)c3sc4ccccc4c3Cl)CC2)nc2ccccc21,89% (inactive)
16,COc1ccc(-n2c(SCC(=O)NCc3ccc(C)cc3)nc3n[nH]c(C)c3c2=N)cc1,87% (inactive)
17,Cc1ccccc1NC(=O)c1c(NC(=O)C(F)(F)F)sc2c1CCCCC2,-3% (active)
18,O=C(Nc1c(C(=O)N2CCN(c3ccccc3F)CC2)oc2ccccc12)c1ccc(Br)o1,80% (inactive)
19,Cc1ccc(N2CCN(S(=O)(=O)c3nnc(NC(=O)c4ccccc4)s3)CC2)cc1,57% (inactive)
20,Cc1ccccc1NC(=O)c1c(C)oc2ccc(O)c(CN(C)Cc3ccccc3)c12,81% (inactive)
21,Cc1ccc(S(=O)(=O)CCc2nnc(NC(=O)C3CCCN3C(=O)NC3CCCCC3)s2)cc1 (centres undefined),72% (inactive)
22,Cc1cccc(Cc2c(C)nc3nc(SCc4ccccc4F)nn3c2C)c1,84% (inactive)
23,CC(C)c1ccc(OCC(=O)Nc2cc(-c3ccccc3)no2)cc1,110% (inactive)

row,SMILES,survival
1,CC1CCc2nc3ncn(Cc4ccccc4F)c(=O)c3cc2C1 (centres undefined),66% (inactive)
2,COc1ccc(CCNC(=O)CN2C(=O)COc3ccccc32)cc1OC,126% (inactive)
3,CCOC(=O)c1cc(C)n(CC2CCC(C(=O)Nc3ccc(C(=O)OC)cc3)CC2)c1C (centres undefined),69% (inactive)
4,COc1ccc(-c2cc(C(F)(F)F)n3nc(C(=O)NCC45CC6CC(CC(C6)C4)C5)cc3n2)cc1,29% (active)
5,O=C(c1cccn1-c1nnc(N2CCCC2)s1)N1CCN(c2ccccc2)CC1,25% (active)
6,CCSc1nnc(C2CCCN(CC(=O)Nc3nc(C)cs3)C2)n1C (centres undefined),91% (inactive)
7,CCOC(=O)c1cnc2c(ccc3ccccc32)c1Nc1ccc(Cl)cc1,23% (active)
8,CCOC(=O)c1cnc2ccc(OCC)cc2c1N1CCN(c2cccc(Cl)c2)CC1,3% (active)
9,O=C(O)C1CCN(C(=O)c2cccs2)CC1,88% (inactive)
10,CCN(C(=O)c1cc2c(Cl)nc3ccc(C)cc3c2s1)c1cc(OC)ccc1OC,61% (inactive)
11,CCOC(=O)c1cnc(N2CCN(c3cccc(C)c3C)CC2)c2ccccc12,77% (inactive)
12,CCC(C)NC(=O)CCC(=O)N1Cc2ccccc2Oc2ncccc21 (centres undefined),117% (inactive)
13,CCOC(=O)c1cc(-c2ccccc2)n(-c2cccc(C(=O)Nc3ccc(F)c(F)c3)c2)c1C,87% (inactive)
14,Cc1ccc2c(CC(=O)N3CCN(c4cccc(Cl)c4)CC3)coc2c1,75% (inactive)
15,CCOC(=O)c1c(Nc2ccc(OC)cc2)nnc(-c2ccccc2)c1-c1ccccc1,7% (active)
16,O=S(=O)(Nc1ccc(-c2ccc(N3CCCC3)nn2)cc1)c1cc(F)ccc1F,96% (inactive)
17,COc1ccccc1N1CCN(c2cc(C)nc3c(-c4ccc(Cl)cc4)c(C)nn23)CC1,87% (inactive)
18,O=S(=O)(NCCc1ccccc1)c1ccc(N2CCCCS2(=O)=O)cc1,52% (active)
19,CCCCn1c(CNC(=O)C23CC4CC(CC(C4)C2)C3)nnc1SCC(=O)Nc1ccc(C)cc1,36% (active)
20,Cc1ccc(-c2nc(CCNC(=O)C(=O)Nc3ccc(C)cc3C)cs2)cc1,66% (inactive)
21,Cc1ccc(-c2cc(C(=O)N3CCN(S(=O)(=O)c4ccc(Br)s4)CC3)[nH]n2)c(C)c1,70% (inactive)
22,COc1ccc(-c2noc(N3CCN(c4ccc(Cl)cc4)CC3)n2)cc1OC,80% (inactive)
23,Cc1ccc(-c2nc3nc(C)cc(N4CCN(c5cccc(C)c5C)CC4)n3n2)cc1,128% (inactive)

row,SMILES,survival
1,Cc1cc(=O)n2nc(N3CCC(C(=O)Nc4ccc(Br)cc4F)CC3)sc2n1,94% (inactive)
2,CCN(C(=O)c1cccs1)c1nnc(-c2cccc(C)c2)s1,93% (inactive)
3,Cc1ccc(C)c(NC(=O)C(NS(=O)(=O)c2ccc3c(c2)CCC(=O)N3)c2ccccc2)c1 (centres undefined),113% (inactive)
4,O=C(Nc1nnc(S(=O)(=O)N2CCCCCC2)s1)c1ccccc1Cl,38% (active)
5,COC(=O)c1c(NC(=O)c2nc(SCc3ccccc3C)ncc2Cl)sc2c1CCCC2,111% (inactive)
6,CCC(c1nnnn1Cc1ccccc1)N1CCN(c2cccc(Cl)c2)CC1 (centres undefined),89% (inactive)
7,COc1ccc(Cn2c(CO)cnc2SCc2ccccc2)cc1,89% (inactive)
8,COC(=O)c1ccccc1NC(=O)c1cnc2c(-c3cccc(C)c3)c(C)nn2c1C,128% (inactive)
9,Cc1ccc(NC(=O)CN2CCSc3ccc(S(=O)(=O)N4CCCC4)cc32)cc1,77% (inactive)
10,COc1ccccc1/C=C/c1nc(C#N)c(NC2CCCCC2)o1,85% (inactive)
11,Cc1ccc2c(c1)N(C(=O)N1CCC(C(=O)NCc3ccccc3F)CC1)CC(C)O2 (centres undefined),79% (inactive)
12,CC1CCCCC1NC(=O)CN1CCC(NC(=O)c2cccc(F)c2)CC1 (centres undefined),85% (inactive)
13,Cc1ccc(NC(=O)Cn2c(=O)c(C(F)(F)F)nc3ccccc32)cc1C,60% (inactive)
14,CCOC(=O)c1cnc2cc(-c3ccc(C)cc3)nn2c1C,74% (inactive)
15,COc1ccc(NC(=O)CSc2nc3ccncc3[nH]2)c(OC)c1,95% (inactive)
16,CCOc1nc(NCCO)nc(NCCC2=CCCCC2)n1,67% (inactive)
17,COc1cccc(-c2cc(C(=O)Nc3ccn(Cc4ccc(C)cc4)n3)no2)c1,33% (active)
18,O=C(Nc1cnn(C23CC4CC(CC(C4)C2)C3)c1)c1cc(-c2ccccc2)on1,101% (inactive)
19,O=C(COc1ccccc1)N(Cc1cccnc1)c1nc2c(F)cccc2s1,84% (inactive)
20,COC(=O)COc1ccc2oc(-c3ccc(OC)cc3)cc(=O)c2c1,36% (active)
21,Cc1ccc(CSc2ncc(Cl)c(C(=O)Nc3nc4ccc(C)cc4s3)n2)cc1,53% (inactive)
22,CC1=C(C(=O)OC2CCCC2)C(c2c(Cl)cccc2Cl)CC(=O)N1 (centres undefined),71% (inactive)
23,CCc1ccccc1NC(=O)CN1CCCN(Cc2cc(C)ccc2C)S1(=O)=O,94% (inactive)

row,SMILES,survival
1,Cc1ccc(OCCn2c(CNc3ccccc3C)nc3ccccc32)cc1,42% (active)
2,CCCCOC(=O)c1ccc(NC(=O)c2ccc3c(c2)CCN3S(C)(=O)=O)cc1,96% (inactive)
3,COc1ccc2c(CNC3CCCC3)c(C(=O)O)n(Cc3ccccc3C)c2c1,95% (inactive)
4,CC(=O)CSc1nnc2cc(C)c3cc(C)cc(C)c3n12,106% (inactive)
5,CCOC(=O)c1ccccc1NC(=O)COc1cc(=O)n(CC)c2ccccc12,53% (inactive)
6,Fc1ccc(-n2cc(-c3ccccc3)c3c(NC4CCCCC4)ncnc32)cc1,85% (inactive)
7,Cc1ccc(C(=O)Nc2nnc(S(=O)(=O)N(C)Cc3ccc(F)cc3)s2)cc1,60% (inactive)
8,COc1cccc(CNC(=O)CCC(=O)N2CC(C)Sc3ccccc32)c1 (centres undefined),51% (active)
9,CC(C)CCNC(=O)c1cccc(Nc2nc3ccccc3n3nnnc23)c1,39% (active)
10,CCCSc1ncc(Cl)c(C(=O)Nc2scc(-c3ccc(C)cc3)c2C(=O)OCC)n1,62% (inactive)
11,Cc1ccc2oc(C(=O)Nc3nnc(CC(C)C)s3)cc(=O)c2c1,63% (inactive)
12,CCc1ccccc1NC(=O)C1CCN(c2nn3c(=O)cc(C)nc3s2)CC1,81% (inactive)
13,COc1ccc(CN(Cc2ccco2)c2cnc(S(C)(=O)=O)nc2C(=O)Nc2ccc(C)c(C)c2)cc1,44% (active)
14,COc1ccc2oc(=O)c(-c3cn4c(n3)sc3cc(F)ccc34)cc2c1,76% (inactive)
15,COc1cccc(-c2cc(C(=O)N3CCN(c4ccc(F)cc4)CC3)no2)c1,44% (active)
16,CC(C)C(=O)Nc1ccc(N2CCN(C(=O)c3ccccc3)CC2)cc1,101% (inactive)
17,Cc1ccccc1NC(=O)Cn1c(=O)n(Cc2ccccc2)c(=O)c2c(C)c(C)sc21,136% (inactive)
18,O=C(NCCCN1CCN(c2ccccc2F)CC1)c1nnc(Cc2ccc(Cl)cc2Cl)o1,80% (inactive)
19,Cc1cc(C)c2c(CC(=O)Nc3ccc(S(=O)(=O)Nc4ncccn4)cc3)coc2c1,83% (inactive)
20,CCSc1ccccc1C(=O)N1CCN(c2nc3ccccc3s2)CC1,92% (inactive)
